Casp6 inh: blocks human caspase-6 cleavage activity; purified caspase-6, Z-VEID-R110 cleavage fluorescence; inhibition, % at 12.5 µM; hit rate 0.53% among 350,000;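 active means mean inhibition across replicates at least about 35%, with every replicate also reaching that limit, limit read from the data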;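 further: 0% = median of neutral control wells and 100% = no fluorescence left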
Target sequence (P55212 24-179 limits assumed): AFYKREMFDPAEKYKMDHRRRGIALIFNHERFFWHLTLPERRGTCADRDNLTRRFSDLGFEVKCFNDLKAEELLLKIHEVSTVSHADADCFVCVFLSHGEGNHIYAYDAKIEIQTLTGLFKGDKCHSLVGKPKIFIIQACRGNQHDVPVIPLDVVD
Target sequence (P55212 194-293 limits assumed): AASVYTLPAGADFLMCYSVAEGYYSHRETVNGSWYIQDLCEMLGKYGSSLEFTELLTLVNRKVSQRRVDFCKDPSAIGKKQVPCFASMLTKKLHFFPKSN
ALR H2O2 inh: inhibitors of human sulfhydryl oxidase ALR. P55789. purified ALR, DTT oxidation, H2O2 HRP-luminol luminescence. inhibition, % (test concentration not listed). hit rate 3.8% among 290,000. AID 485317;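 active means mean replicate inhibition above about 79%, with every replicate also reaching it, limit read from the data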
Target sequence (P55789 whole entry, looked up): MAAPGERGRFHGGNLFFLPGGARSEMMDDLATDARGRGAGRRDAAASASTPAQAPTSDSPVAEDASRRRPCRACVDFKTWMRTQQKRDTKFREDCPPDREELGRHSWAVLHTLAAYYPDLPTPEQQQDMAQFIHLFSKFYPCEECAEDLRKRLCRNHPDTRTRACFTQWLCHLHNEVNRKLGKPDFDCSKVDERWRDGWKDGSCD
PglD inh: inhibitors of Campylobacter jejuni PglD acetyltransferase; purified PglD enzyme, DTNB colorimetric CoA detection; inhibition, % at 12.5 µM; hit rate 0.098% among 360,000; AID 602405; in the data active means inhibition above about 16%, passing the limit was not always enough
NSD2 HMT inh: NSD2 (human) methyltransferase inhibition; inhibition, % at 12.5 µM; hit rate 0.54% among 310,000; NSD2 peptide methylation, AlphaScreen, 120 min; in the data active means inhibition above about 50%
HIV Env fusion: blocks HIV Env-driven cell-cell fusion; hit rate 1.1% among 360,000; inhibition, % at 12.3 µM; HeLa-JRFL Env/CEM21 cell fusion, luciferase;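 active means mean replicate inhibition score of at least 50 and every replicate individually at or above 50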;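 further: 0% = plate neutral controls and 100% = maraviroc near 300 nM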
F508del corr: CFTR F508del correction in bronchial cells. AID 720511. activity (quench increase), % at 7.58 µM. CFBE cells, YFP halide quenching; stimulated with forskolin plus potentiator P3; % fluorescence drop versus neutral controls. hit rate 0.36% among 350,000;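 active means mean added fluorescence quench of at least 8% versus neutral control, with both replicates also reaching 8%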;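 further: cells transiently co-express mutant CFTR-F508del with the halide-sensitive YFP; corrector assay measuring rescue of mutant channel to the surface after 24 h compound exposure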
PglD confirm: blocks Campylobacter jejuni PglD acetyltransferase activity | shares compounds with PglD inh | Purified C. jejuni PglD, DTNB absorbance 412 nm | inhibition, % at 20 µM | 320 tested, under 10 active;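 active means mean inhibition across replicates of at least 20% with every single replicate also at 20% or more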;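 further: initial rate of CoA release by acetyl transfer from AcCoA to the UDP-4-amino sugar; 0% = median of neutral control wells and 100% = median of positive control wells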
CASP1 counter: blocks human caspase-1 in a selectivity counter-screen; shares compounds with Casp6 inh; purified caspase-1, Z-YVAD-R110 cleavage fluorescence; activity change, negative = inhibition, % at 35 µM; 100 tested, under 10 active;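 active means compounds lowering fluorescence whose fitted half-maximal concentration is no more than twice their top tested dose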
Alpha artifact: AlphaScreen assay artifact in NSD2 counter-screen. shares compounds with NSD2 HMT inh. AlphaScreen artifact counterscreen, preloaded methylated H4 peptide. AC35, µM (titrated, usually from 10 µM), inactives show at the highest dose activity change, negative = signal loss. hit rate 9.4% among 1,500. AID 1053174; call rule not given here
Starred values were filed as active, the others as inactive; x = not tested or not shown; [ ] = remark or other dose. Shown are actives, neighbours in structure and some others; about 4.1% of the full set was active somewhere.

SMILES	Casp6 inh	ALR H2O2 inh	PglD inh	NSD2 HMT inh	HIV Env fusion	F508del corr	others
COC(=O)[C@H]1[C@H](CO)[C@H]2Cn3c(ccc(-c4ccccc4)c3=O)[C@@H]1N2CC1CCCCC1	4	x	1	x	x	1
Cc1c(N=Nc2c(O)[nH]c(=O)[nH]c2=O)c(=O)n(-c2ccccc2)n1C	41*	31	x	-6	14	1
Cc1cccc(S(=O)(=O)N2[C@@H]3c4ccc(-c5ccc(F)cc5)c(=O)n4C[C@H]2[C@H](CO)[C@H]3C(=O)O)c1	x	x	x	x	-2[16.7 µM]	x
N#Cc1c(Br)n(C2OC(CO)C(O)C2O)c2ncnc(N)c12 (centres undefined)	9	x	x	2	-1	1
CC/C(=N\NC(=S)Nc1ccccc1)c1c(O)[nH]c(=O)[nH]c1=O	8	99*	9	-1	-1	1
Cc1ccc(N2C(=O)NC(=O)/C(=C\c3cc(C)n(-c4cc(C(=O)O)cc(C(=O)O)c4)c3C)C2=O)cc1	22	39	-16	28	-24	-1
C/C(=N\Nc1ccccc1)c1c(O)[nH]c(=O)[nH]c1=O	8	-8	x	-1	0	-1
CC(C)N1CCN(Cc2cccc3c2OCO3)CC1CCO (centres undefined)	-3	-17	21*	5	2	0	PglD confirm=1
CC1CCC/C=C/C2CC(O)CC2C(O)/C=C/C(=O)O1 (centres undefined)	x	-10	3	-1	107*	x
O=C(Cc1ccccc1)N1C[C@@H]2[C@H](c3ccccc31)[C@@H](CO)N2Cc1ccccc1	2	x	5	x	x	1
CC=Cc1ccc2n(c1=O)C[C@H]1[C@H](CO)[C@@H](C(=O)N(C)C)N[C@@H]21 (mixture of isomers)	0	x	2	x	x	-2
Clc1ccccc1CN1CCNCC1	-13	-13	22*	0	-18	-2	PglD confirm=0
COc1cc2c(cc1OC)-c1c(OC)c(OC)cc3c1[C@H](C2)N(C)CC3	58*	-16	-6	x	-166	1	CASP1 counter=3
CCC(=NCCC(c1ccccc1)c1ccccc1)c1c(O)n(C)c(=O)n(C)c1=O	x	-4	4	-2	-60	x
O=C(O)[C@H]1[C@H](CO)[C@H]2Cn3c(ccc(-c4ccncc4)c3=O)[C@@H]1N2C(=O)C1CCCCC1	-6	x	-1	x	x	-1
N#Cc1cn(C2OC(CO)C(O)C2O)c2ncnc(N)c12 (centres undefined)	-2	x	x	1	85*	-3
COc1ccccc1CN1[C@H](CO)[C@H](c2ccccc2)C12CN(C(=O)Cc1ccccc1)C2	3	x	x	x	x	0
ClCCNc1nc2ccc(Cl)cc2[nH]1	x	98*	-4	-22	-37	x
C=CCN1C(=O)c2ccccc2Sc2ccc(C(=O)N3CCC4(CC3)OCCO4)cc21	1	4	x	-4	x	-1
CC1=C2C[C@H]3[C@@H](CC=C4C[C@@H](O)CC[C@@]43C)[C@@H]2CC[C@]12O[C@@H]1C[C@H](C)CN[C@@H]1C2C (some centres undefined)	-4	x	x	x	-8[16.7 µM]	-2
CN(C)c1ccccc1	-1	x	2	-3	-2	-3
c1ccc2c(c1)Sc1ccccc1N2CC1CN2CCC1CC2 (centres undefined)	1	98*	-3	x	41	1
CCNC(=O)[C@H]1O[C@@H](n2cnc3c(N)ncnc32)[C@H](O)[C@@H]1O	-2	6	-5	x	-2	-3
Cc1cccc(N=Nc2ccc(N(C)C)cc2)c1	2	46	0	51*	-110	0	Alpha artifact=8.4µM*
Cc1ccc(OC(=O)N(C)C[C@@H]2OCc3ccccc3-c3c(n(C)c4ccccc34)C(=O)N([C@@H](C)CO)C[C@H]2C)cc1	1	x	x	x	x	2
SMILES	Casp6 inh	ALR H2O2 inh	PglD inh	NSD2 HMT inh	HIV Env fusion	F508del corr	others
COC(=O)[C@@H]1[C@@H](CO)[C@@H]2Cn3c(ccc(-c4cccc(OC)c4)c3=O)[C@H]1N2C(=O)c1cnccn1	0	x	-2	x	x	-1
COC(=O)[C@H]1[C@H](CO)[C@H]2Cn3c(ccc(C4=CCCCC4)c3=O)[C@@H]1N2CC1CCCCC1	-2	x	x	x	x	0
CN1C(=O)C2C[C@@]3(Br)c4ccccc4N(OOSc4ccccc4)[C@H]3N2C(=O)[C@@H]1Cc1ccccc1 (some centres undefined)	x	-31	-1	x	77*	0
Cc1ccc(N2C(=O)NC(=O)/C(=C\c3cc(C)n(-c4ccc(C(=O)O)cc4)c3C)C2=O)cc1	12	97*	-18	15	0	0
c1cncc(-c2ccc(C3[C@H]4CNC[C@@H]3N4CC3CC3)cc2)c1 (some centres undefined)	x	x	x	x	x	4
NC(=O)c1cn(C2OC(CO)C(O)C2O)c2ncnc(N)c12 (centres undefined)	1	-6	-7	-3	89*	-4
COc1cccc(-n2nc(C(=O)N3CCC4(CC3)OCCO4)c3ccccc3c2=O)c1	x	94*	-5	x	x	x
NC(=O)c1c(Br)n(C2OC(CO)C(O)C2O)c2ncnc(N)c12 (centres undefined)	2	x	x	-1	71*	4
COC(=O)[C@H]1[C@H](CO)[C@H]2Cn3c(ccc(-c4ccccc4)c3=O)[C@@H]1N2CC1CC1	1	x	0	x	x	3
COc1ccc(CN2CC=C(c3ccc(F)cc3)CC2)cc1Br	-1	-3	4	-1	18	-2
O=C(c1ccc2c(c1)N(Cc1ccccc1)CCS2)N1CCC2(CC1)OCCO2	2	85*	-1	11	-2	0
COc1ccc(-c2ccc([C@H]3[C@@H](CO)N4CCCCN(C(=O)Cc5ccccc5)C[C@@H]34)cc2)cc1	-4	x	-2	x	x	-2
CC(C)N1CCN(Cc2cc3c(cc2Cl)OCO3)CC1CCO (centres undefined)	-1	x	-3	5	35	-1
Clc1ccccc1CNC1CN2CCC1CC2 (centres undefined)	x	13	x	-1	-2	x
CCN(CC)c1ccc(CN2CC=C(c3ccc(F)cc3)CC2)cc1	x	56	2	54*	x	x
Cc1cc(/C=C2\C(=O)NC(=O)N(c3ccc(F)cc3)C2=O)c(C)n1-c1ccc(C(=O)O)cc1	3	98*	x	11	2	3
Cc1ccc(N2C(=O)NC(=O)/C(=C/c3ccc(-c4ccc(C(=O)O)c(Cl)c4)o3)C2=O)cc1	24	97*	x	44	0	-4
